Measurements from PubChem BioAssay.
The source made the active and inactive calls.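 The calls were made as follows, unless noted: active = inhibition of the reporter signal at or above 50%; inactive = inhibition below 50%.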

Tests used:
[1] = inhibitors of TNFa-induced NFkB p65 translocation, primary screen, imaging, HUVEC, MLSMR starter and 10KST1 sets (AID 438;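 active = inhibition above 20% together with a positive visual image hit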;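 also: compound added about 3h40 before a 20 min TNFalpha stimulation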;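 as to inhibition: signal is the nuclear over cytoplasmic p65 intensity ratio per well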); conditions: HUVEC TNFa-induced p65 nuclear translocation; cell count: measured here: nuclei count (cytotoxicity indicator), at 2.08 µM; inhibition: at 2 µM, stronger effect = higher value, 0% TNFa-plus-vehicle, 100% no-TNFa wells
[2] = inhibitors of mutant huntingtin aggregation, primary screen, imaging, exon1htt(103Q)mCFP cells, high-content imaging (AID 483;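 active = visual image review flags a hit and inhibition of aggregation exceeds 20%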;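 also: compound exposure lasted 3 days before fixation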;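 as to nuclei count: percent of the per-plate median nuclei count of sample wells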); conditions: exon1htt(103Q)mCFP cell line, aggregate imaging, at 2 µM; inhibition of aggregation: stronger effect = higher value; nuclei count: measured here: cell count, toxicity
[3] = inhibitors of E-selectin induction by TNFa, primary screen, imaging, HUVEC, immunofluorescence, MLSMR starter and 10KST1 sets (AID 487;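 active = visually confirmed hit in the image check and inhibition above 20%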;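 as to inhibition: signal is fraction of cell area covered by stained E-selectin grains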;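 as to nuclei count: 100% = median nuclei count of all wells on the same plate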); conditions: HUVEC TNFalpha-induced E-selectin immunofluorescence imaging, at 2 µM; inhibition: stronger effect = higher value; nuclei count: measured here: cell number, toxicity
[4] = target: Voltage-gated potassium channel subunit beta-2 (Rattus norvegicus) (UniProt P62483); assay: KvBeta enzyme negative modulators, primary screen, biochemical, NADPH fluorescence (AID 622;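 active = fluorescence slope higher than the sample average by over 3 SD, cut at about -0.22 in these data, passing the limit was not always enough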;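 also: slope of raw intensity against log time taken from 70 to 1610 s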); conditions: recombinant KvBeta, 4-cyanobenzaldehyde reduction, at 10 µM, stronger effect = higher value
Voltage-gated potassium channel subunit beta-2 (Rattus norvegicus), sequence (P62483 whole entry, looked up): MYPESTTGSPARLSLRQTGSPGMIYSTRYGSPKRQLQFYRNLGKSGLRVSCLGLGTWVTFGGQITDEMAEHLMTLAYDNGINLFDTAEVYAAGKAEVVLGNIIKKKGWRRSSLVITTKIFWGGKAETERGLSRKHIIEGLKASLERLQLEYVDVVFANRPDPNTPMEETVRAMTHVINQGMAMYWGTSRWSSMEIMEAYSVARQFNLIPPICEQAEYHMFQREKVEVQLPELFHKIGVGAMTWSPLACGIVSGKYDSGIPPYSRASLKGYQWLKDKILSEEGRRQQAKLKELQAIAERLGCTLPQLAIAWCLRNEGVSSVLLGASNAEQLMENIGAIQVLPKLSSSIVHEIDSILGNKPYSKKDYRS

[5] = target: Voltage-gated potassium channel subunit beta-2 (Rattus norvegicus) (UniProt P62483); assay: KvBeta positive modulators, primary screen, biochemical, NADPH fluorescence (AID 623;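 active = NADPH fluorescence slope more negative than the mean of all samples by about 3 SD, 99.7% confidence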;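 also: fluorescence intensity change per second fitted from 20 to 320 s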); conditions: Recombinant KvBeta, NADPH fluorescence decrease slope, 10 min; at 10 µM; stronger effect = lower value
[6] = target: Alpha-2C adrenergic receptor (Homo sapiens) (UniProt P18825); assay: modulators of alpha2C/GIRK thallium flux, primary screen, cell-based, HEK293 alpha2C/GIRK1/2 (AID 624;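 active = fluorescence slope after compound addition differing from the mean of all screened samples at 99.7% confidence, in either direction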;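 also: slope of fluorescence ratio to pre-addition baseline per second over 15 to 24 s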); conditions: thallium flux BTC fluorescence, at 10 µM, actives lie on both sides
Alpha-2C adrenergic receptor (Homo sapiens), sequence (P18825 whole entry, looked up): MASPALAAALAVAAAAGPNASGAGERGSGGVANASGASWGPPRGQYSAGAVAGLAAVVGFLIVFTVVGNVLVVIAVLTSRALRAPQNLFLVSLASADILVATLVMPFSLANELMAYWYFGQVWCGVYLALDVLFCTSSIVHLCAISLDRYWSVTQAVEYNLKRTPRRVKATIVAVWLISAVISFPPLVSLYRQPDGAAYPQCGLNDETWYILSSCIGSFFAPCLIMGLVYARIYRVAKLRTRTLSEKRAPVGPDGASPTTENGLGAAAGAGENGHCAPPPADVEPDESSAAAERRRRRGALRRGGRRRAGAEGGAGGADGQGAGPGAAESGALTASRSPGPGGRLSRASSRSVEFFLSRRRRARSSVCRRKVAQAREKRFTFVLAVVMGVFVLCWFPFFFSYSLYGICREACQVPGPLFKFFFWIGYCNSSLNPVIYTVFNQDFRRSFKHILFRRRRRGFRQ

[7] = inhibitors of Sendai virus-induced IRF3 signaling, primary screen, TLR/RLR signaling modifier project, cell-based, Sendai virus stimulus, luciferase, 10K MLSCN set (AID 602276;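 active = inhibition at or above 50% at 10 µM; inactive = inhibition below 50%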;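 also: firefly luciferase from ISG56 promoter only with Renilla not read in this screen; 0% = Sendai virus plus DMSO and 100% = medium plus DMSO without virus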); conditions: HEK293 RL24 IRF3 luciferase reporter, at 10 µM, stronger effect = higher value
[8] = inhibitors of poly I:C-induced TLR3 signaling, primary screen, cell-based, poly I:C stimulus, luciferase, 10K MLSCN set (AID 602277); conditions: HEK293-TLR3 RL24 IRF3 luciferase reporter, at 10 µM, stronger effect = higher value

In the case of `CCOC(=O)c1cccc(NC(=O)CS(=O)(=O)Cc2nc(-c3cccc(OC)c3)oc2C)c1`, the cell count [1] is reported as 572, the inhibition [1] is reported as -40.8% (inactive) and the inhibition of aggregation [2] is reported as -19.3% (inactive). The nuclei count [2] was 106%, the inhibition [3] was -15.4% (inactive) and the nuclei count [3] was 102%. The fluorescence slope [4] was -0.524 (inactive), the NADPH fluorescence slope [5] was -3.5e-05 (inactive) and the slope [6] was 0.00568 (inactive). For the same compound, the inhibition [7] was -5.01% (inactive) and the inhibition [8] was 12.4% (inactive).

For `Cc1cc(NC(=O)CCCN2C(=O)c3cccnc3C2=O)no1`, the cell count [1] was 429, the inhibition [1] was 5.6% (inactive) and the inhibition of aggregation [2] was 17.7% (inactive). The nuclei count [2] was 100%, the inhibition [3] was -64.2% (inactive) and the nuclei count [3] was 79.6%. For the same compound, the fluorescence slope [4] was -0.459 (inactive), the NADPH fluorescence slope [5] was 1.6e-05 (inactive) and the slope [6] was 0.00763 (inactive). For the same compound, the inhibition [7] was -4.41% (inactive) and the inhibition [8] was 13.4% (inactive).

With `CN(CCNS(=O)(=O)c1ccc2c(c1)oc(=O)n2C)Cc1ccccc1` the cell count [1] was 739, the inhibition [1] was -6.7% (inactive) and the inhibition of aggregation [2] was -7.2% (inactive). The nuclei count [2] was 95.2%, the inhibition [3] was -65.3% (inactive) and the nuclei count [3] was 119%. The fluorescence slope [4] was -0.604 (inactive), the NADPH fluorescence slope [5] was -4.2e-05 (inactive) and the slope [6] was 0.0075 (inactive). For the same compound, the inhibition [7] was 9.41% (inactive) and the inhibition [8] was 39.8% (inactive).

For `O=C(Cn1cnc2c(cnn2-c2ccccc2)c1=O)NCCc1ccccc1`, the cell count [1] was 441, the inhibition [1] was 3.5% (inactive) and the inhibition of aggregation [2] was -9.4% (inactive). The nuclei count [2] was 112%, the inhibition [3] was -25% (inactive) and the nuclei count [3] was 113%. For the same compound, the fluorescence slope [4] was -0.535 (inactive), the NADPH fluorescence slope [5] was -6.8e-07 (inactive) and the slope [6] was 0.00728 (inactive). For the same compound, the inhibition [7] was 10.8% (inactive) and the inhibition [8] was 17.4% (inactive).

For `CC(=O)c1cn(CC(=O)NCc2ccc3c(c2)OCO3)c2ccccc12`, the cell count [1] was 326, the inhibition [1] was -2.1% (inactive) and the inhibition of aggregation [2] was -11.9% (inactive). The nuclei count [2] was 108%, the inhibition [3] was -24.5% (inactive) and the nuclei count [3] was 107%. The fluorescence slope [4] was -0.534 (inactive), the NADPH fluorescence slope [5] was -9.1e-05 (inactive) and the slope [6] was 0.00566 (inactive). The inhibition [7] was 11.9% (inactive) and the inhibition [8] was 9.83% (inactive).

In the case of `O=C(Cn1nc(-c2ccc3c(c2)OCCO3)ccc1=O)Nc1ccc(N2CCOCC2)cc1`, the cell count [1] is reported as 270, the inhibition [1] is reported as 11.8% (inactive) and the inhibition of aggregation [2] is reported as -53.9% (inactive). The nuclei count [2] was 90.7%, the inhibition [3] was -60.3% (inactive) and the nuclei count [3] was 111%. The fluorescence slope [4] was -0.429 (inactive), the NADPH fluorescence slope [5] was -5.2e-05 (inactive) and the slope [6] was 0.00403 (inactive). For the same compound, the inhibition [7] was 2.21% (inactive) and the inhibition [8] was 21% (inactive).

In the case of `CN(Cc1cccs1)C(=O)CCc1ccc(S(=O)(=O)N2CCOCC2)cc1`, the cell count [1] is reported as 475, the inhibition [1] is reported as 1% (inactive) and the inhibition of aggregation [2] is reported as -10.3% (inactive). For the same compound, the nuclei count [2] was 94%, the inhibition [3] was -10.9% (inactive) and the nuclei count [3] was 114%. The fluorescence slope [4] was -0.466 (inactive), the NADPH fluorescence slope [5] was -3.6e-05 (inactive) and the slope [6] was 0.00394 (inactive). The inhibition [7] was -6.32% (inactive) and the inhibition [8] was 14.6% (inactive).

With `OC(CCN1CCOCC1)(c1ccc(Cl)cc1)C1CCCCC1` (centres undefined) the cell count [1] was 663, the inhibition [1] was -1% (inactive) and the inhibition of aggregation [2] was -1.2% (inactive). For the same compound, the nuclei count [2] was 48.5%, the inhibition [3] was 37.9% (inactive) and the nuclei count [3] was 120%. For the same compound, the fluorescence slope [4] was -0.588 (inactive), the NADPH fluorescence slope [5] was -2.6e-05 (inactive) and the slope [6] was 0.00224 (inactive). For the same compound, the inhibition [7] was -9.83% (inactive) and the inhibition [8] was -48.9% (inactive).

In the case of `CCCCn1c(=O)[nH]c(=O)c2c1nc(-c1ccncc1)n2CCOC`, the cell count [1] is reported as 542, the inhibition [1] is reported as -15.4% (inactive) and the inhibition of aggregation [2] is reported as -7.3% (inactive). For the same compound, the nuclei count [2] was 107%, the inhibition [3] was -19.9% (inactive) and the nuclei count [3] was 138%. For the same compound, the fluorescence slope [4] was -0.446 (inactive), the NADPH fluorescence slope [5] was -4.3e-05 (inactive) and the slope [6] was 0.00406 (inactive). For the same compound, the inhibition [7] was 0.301% (inactive) and the inhibition [8] was 33.4% (inactive).

For `Cc1cc(=O)[nH]c(SCc2nc3ncccn3c2Br)n1`, the cell count [1] was 636, the inhibition [1] was -2.4% (inactive) and the inhibition of aggregation [2] was -10.4% (inactive). For the same compound, the nuclei count [2] was 76.5%, the inhibition [3] was -32.2% (inactive) and the nuclei count [3] was 107%. For the same compound, the fluorescence slope [4] was -0.27 (inactive), the NADPH fluorescence slope [5] was -6.4e-06 (inactive) and the slope [6] was 0.00645 (inactive). The inhibition [7] was 8.84% (inactive) and the inhibition [8] was 23.4% (inactive).

With `N#Cc1c(NC(=O)c2ccc(Br)o2)n(-c2ccccc2)c2nc3ccccc3nc12` the cell count [1] was 275, the inhibition [1] was -1.4% (inactive) and the inhibition of aggregation [2] was 14.7% (inactive). For the same compound, the nuclei count [2] was 97.4%, the inhibition [3] was -63.2% (inactive) and the nuclei count [3] was 104%. The fluorescence slope [4] was -0.502 (inactive), the NADPH fluorescence slope [5] was -2e-05 (inactive) and the slope [6] was 0.0121 (active). The inhibition [7] was 19.9% (inactive) and the inhibition [8] was 18.8% (inactive).

With `CCN(CC)CCCn1c(=S)[nH]c2cc(Cl)ccc2c1=O` the cell count [1] was 353, the inhibition [1] was -0.2% (inactive) and the inhibition of aggregation [2] was 7.4% (inactive). The nuclei count [2] was 100%, the inhibition [3] was 6.9% (inactive) and the nuclei count [3] was 97.4%. The fluorescence slope [4] was -0.514 (inactive), the NADPH fluorescence slope [5] was -0.000206 (active) and the slope [6] was 0.00373 (inactive). The inhibition [7] was 12.1% (inactive) and the inhibition [8] was 21.3% (inactive).

With `Cc1nc2ccccc2c2oc(C(=O)NCC3COc4ccccc4O3)cc12` (centres undefined) the cell count [1] was 532, the inhibition [1] was 7.6% (inactive) and the inhibition of aggregation [2] was -11.9% (inactive). For the same compound, the nuclei count [2] was 91.7%, the inhibition [3] was 3.3% (inactive) and the nuclei count [3] was 99%. The fluorescence slope [4] was -0.569 (inactive), the NADPH fluorescence slope [5] was -1.4e-05 (inactive) and the slope [6] was 0.00744 (inactive). The inhibition [7] was 9.7% (inactive) and the inhibition [8] was -3.35% (inactive).

For `Cc1cccc(Cc2c(C)nc3nc(SCC(=O)NCc4ccco4)nn3c2C)c1`, the cell count [1] was 389, the inhibition [1] was 0.3% (inactive) and the inhibition of aggregation [2] was 5.8% (inactive). For the same compound, the nuclei count [2] was 85.7%, the inhibition [3] was -79.7% (inactive) and the nuclei count [3] was 101%. The fluorescence slope [4] was -0.463 (inactive), the NADPH fluorescence slope [5] was -5.1e-07 (inactive) and the slope [6] was 0.00687 (inactive). The inhibition [7] was 10.8% (inactive) and the inhibition [8] was 27.6% (inactive).
